According to PubChem BioAssay (Tox21):
Records with an inconclusive call do not appear. Activity calls are given as the source filed them. Unless noted, calls follow the shape of the full dose curve. Non-standard residues stand in square brackets, D forms with d. Residues, ends and D or L forms follow the SMILES beside them. *: point of attachment. Sta = CC(C)C[C@H](N)[C@@H](O)CC(=O)O; Isovaleryl = CC(C)CC(=O)*

Legend:
[1] = biological target: Thyrotropin receptor (Homo sapiens) (UniProt P16473); experiment: qHTS assay to identify small molecule agonists of the thyroid stimulating hormone receptor (TSHR) signaling pathway (AID 1224843); also: nearly all actives have a fitted effect of over 45% in size
Thyrotropin receptor (Homo sapiens), sequence (P16473 whole entry, looked up): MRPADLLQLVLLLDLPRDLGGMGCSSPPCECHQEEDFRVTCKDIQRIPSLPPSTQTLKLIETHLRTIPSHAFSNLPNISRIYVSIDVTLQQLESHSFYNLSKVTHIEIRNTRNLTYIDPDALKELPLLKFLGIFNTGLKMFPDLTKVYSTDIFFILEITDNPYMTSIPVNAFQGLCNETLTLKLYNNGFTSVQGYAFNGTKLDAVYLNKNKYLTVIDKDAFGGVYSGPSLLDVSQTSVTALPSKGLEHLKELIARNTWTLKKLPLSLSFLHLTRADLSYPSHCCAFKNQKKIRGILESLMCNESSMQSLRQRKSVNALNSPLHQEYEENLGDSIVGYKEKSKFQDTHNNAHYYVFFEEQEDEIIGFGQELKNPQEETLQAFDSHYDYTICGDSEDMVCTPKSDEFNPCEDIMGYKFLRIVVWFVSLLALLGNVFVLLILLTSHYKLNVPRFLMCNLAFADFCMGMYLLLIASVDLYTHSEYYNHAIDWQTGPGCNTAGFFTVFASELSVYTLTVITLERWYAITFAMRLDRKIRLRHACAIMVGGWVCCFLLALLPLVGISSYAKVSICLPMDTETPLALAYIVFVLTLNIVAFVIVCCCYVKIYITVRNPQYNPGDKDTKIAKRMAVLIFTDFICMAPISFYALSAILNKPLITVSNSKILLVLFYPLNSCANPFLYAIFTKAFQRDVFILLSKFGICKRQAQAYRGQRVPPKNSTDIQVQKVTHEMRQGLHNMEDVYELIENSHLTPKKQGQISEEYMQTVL
Summary of the method: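 Cell line HEK293 with TSHR; density 800/well. Exposure 30 min RT. Readout HTRF cAMP (cAMP-d2/anti-cAMP-cryptate), 1 h RT before reading.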

[2] = qHTS assay to identify small molecule agonists of the hypoxia (HIF-1) signaling pathway - cell viability counter screen (AID 1224844); also: nearly all actives have a fitted effect of over 50% in size
Summary of the method: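 Cells (HRE-bla ME-180, 2,000 per well) sat 5 hrs at 37C, got compound for 17 hrs, were read for CCF4-AM FRET, and were finally lysed with CellTiter-Glo for a 30 min room-temperature luminescence read.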

[3] = qHTS assay to identify small molecule agonists of H2AX (AID 1224845; active = well fitted activation curve with a large enough effect in the signal ratio in the repeat runs, not every such curve was filed as active; the % refers to the signal ratio)
Summary of the method: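 Wild-type CHO-K1 cells plated overnight, then exposed 3 hr at 37C to compounds at 15 concentrations (0.76% DMSO). Lysed, then HTRF anti-pH2AX(S139)-cryptate/anti-H2AX-d2 detection after 24 hr at room temperature; emissions 665 and 620 nm.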

[4] = qHTS assay to identify small molecule agonists of the hypoxia (HIF-1) signaling pathway (AID 1224846; active = well fitted activation curve with a large enough effect in the signal ratio in the repeat runs, not every such curve was filed as active; the % refers to the signal ratio)
Summary of the method: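 A low-serum medium (0.5% dialyzed FBS) holding 2,000 HRE-bla ME-180 cells per well is preincubated for 5 hrs, dosed with compounds by pintool, and kept a further 17 hrs at 37C, 5% CO2 before CCF4-AM FRET detection of beta-lactamase.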

[5] = qHTS assay to identify small molecule agonists of H2AX - cell viability counter screen (AID 1224847); also: top concentration of the series differs between compounds; nearly all actives have a fitted effect of over 30% in size
Summary of the method: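 Quantitative HTS viability measurement: CHO-K1 wild-type cells in serum (10% FBS) medium, short 3 hr drug exposure at 37C with 0.76% DMSO, CellTiter-Glo luminescent detection.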

[6] = qHTS RealTime-Glo MT Cell Viability Assay in HepG2 cells - 24 hour (AID 1224867; active = well fitted cell-killing curve with a large enough effect in the repeat runs; also: nearly all actives have a fitted effect of over 50% in size)
Summary of the method: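 HepG2 cells (600/well) were dispensed with RealTime-Glo reagents, incubated 5 h at 37 °C, then treated with compounds in DMSO for up to 40 h. Nonlytic NanoLuc luminescence reflecting viable cells was read at each stated time point.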
% is scaled to controls: 0 for no effect and ±100 for the full control effect.

CN1CCN(C(=O)C2CCCCC2)CC1
inactive: Potency [1] | outcome [2] | outcome [3] | outcome [4] | outcome [5] | outcome [6]

CCCC(=O)OC
inactive: Potency [1] | outcome [2] | outcome [3] | outcome [4] | outcome [6]

CCN(CC)CC(=O)Oc1ccc(NC(C)=O)cc1
inactive: Potency [1] | outcome [2] | outcome [3] | outcome [4] | outcome [5] | outcome [6]

Cc1cc(N)no1
inactive: Potency [1] | outcome [2] | outcome [3] | outcome [4] | outcome [5] | outcome [6]

CC(C)(O)c1ccc(C(C)(C)O)cc1
inactive: Potency [1] | outcome [2] | outcome [3] | outcome [5] | outcome [6]

O=Cc1ccc(C(=O)O)cc1
inactive: outcome [2] | outcome [3] | outcome [4] | outcome [5]

Nc1ccc(C(=O)NCC(=O)O)cc1
inactive: outcome [2] | outcome [3] | outcome [4] | outcome [5] | outcome [6]

O=C(O)/C=C(\CC(=O)O)C(=O)O
inactive: Potency [1] | outcome [2] | outcome [3] | outcome [5] | outcome [6]

CCCCCCCCS(=O)(=O)O
inactive: outcome [2] | outcome [3] | outcome [4] | outcome [5] | outcome [6]

Cc1cc2c(cc1CC(=O)c1sccc1S(=O)(=O)Nc1onc(C)c1Cl)OCO2
inactive: outcome [2] | outcome [3] | outcome [4] | outcome [5]

C[C@@H]1CC[C@@]2(OC1)O[C@H]1C[C@H]3[C@@H]4CC[C@H]5C[C@@H](O)CC[C@]5(C)[C@H]4CC(=O)[C@]3(C)[C@H]1[C@@H]2C
inactive: activation [1] -5.02% [at 8.39 µM] | activity change, negative = cytotoxicity [2] 3.36% [at 6.97 µM] | activation (H2AX phosphorylation) [3] 0.205% [at 14 µM] | activity change, negative = cytotoxicity [5] -1.3% [at 14 µM] | activity change, negative = cytotoxicity [6] -0.436% [at 6.97 µM]

CC(=O)c1ccc(O)c(C(N)=O)c1
inactive: Potency [1] | outcome [2] | outcome [3] | outcome [5] | outcome [6]

CC(C)(C)C(=O)NCCCC(=O)O
inactive: Potency [1] | outcome [2] | outcome [3] | outcome [5] | outcome [6]

C/C=C(\C)C=O
inactive: outcome [2] | outcome [3] | outcome [4] | outcome [5]

CCCCCCCCCCCCCCCCN(C)C
inactive: activity change, negative = cytotoxicity [2] -5.55% [at 6.97 µM] | activation (H2AX phosphorylation) [3] 1.56% [at 14 µM] | activation [4] -0.212% [at 7.01 µM] | activity change, negative = cytotoxicity [5] -3.36% [at 14 µM]

CNCCc1ccccn1
inactive: Potency [1] | outcome [2] | outcome [3] | outcome [5] | outcome [6]

CCCOc1ccc(C(=O)OCCN(CC)CC)cc1N
inactive: Potency [1] | outcome [2] | outcome [3] | outcome [5] | outcome [6]

C/C(=N\O)c1ccc(OCC(=O)N2CCCCC2)cc1
inactive: Potency [1] | outcome [2] | outcome [3] | outcome [5] | outcome [6]

CCCCCC(=O)CC
inactive: Potency [1] | outcome [2] | outcome [3] | outcome [5]

CCCC(=O)C(CC)Sc1ccoc1C (stereo unspecified)
inactive: Potency [1] | outcome [2] | outcome [3] | outcome [6]

COc1cc(C(=O)NC2CCCNC2)cc(OC)c1OC (stereo unspecified)
inactive: Potency [1] | outcome [2] | outcome [3] | outcome [5]

CCOC(=O)c1ccc(N(C)C)cc1
inactive: outcome [2] | outcome [3] | outcome [4] | outcome [5] | outcome [6]

CCCc1ccc(O)c(OC)c1
inactive: outcome [2] | outcome [3] | outcome [4] | outcome [5] | outcome [6]

c1coc(Cn2cccc2)c1
inactive: Potency [1] | outcome [2] | outcome [3] | outcome [5] | outcome [6]

CC(C)CC(=O)N[C@H](C(=O)N[C@H](C(=O)N[C@@H](CC(C)C)[C@@H](O)CC(=O)N[C@@H](C)C(=O)N[C@@H](CC(C)C)[C@@H](O)CC(=O)O)C(C)C)C(C)C (Isovaleryl-VV[Sta]A[Sta]-OH)
inactive: Potency [1] | outcome [2] | outcome [3] | outcome [5] | outcome [6]

CCO/C=C1\N=C(c2ccccc2)OC1=O
inactive: Potency [1] | outcome [3] | outcome [5] | outcome [6]

O=C(O)COc1ccc2ccccc2c1
inactive: outcome [2] | outcome [3] | outcome [4] | outcome [5]

CCNC(=O)C(C)OC(=O)Nc1ccccc1 (stereo unspecified)
inactive: Potency [1] | outcome [2] | outcome [3] | outcome [5] | outcome [6]

CCCCCCCCCCCCCCBr
inactive: Potency [1] | outcome [2] | outcome [3] | outcome [5]

N#Cc1ccccc1C#N
inactive: outcome [2] | outcome [3] | outcome [4] | outcome [5]

C/C(Cl)=C/CCl
inactive: Potency [1] | outcome [2] | outcome [3] | outcome [5] | outcome [6]

CCCCCCCCCCCBr
inactive: outcome [2] | outcome [3] | outcome [4] | outcome [5]

CCCCCCCCCCCCCCCC/C=C/C1CC(=O)OC1=O (stereo unspecified)
inactive: Potency [1] | outcome [2] | outcome [3] | outcome [5] | outcome [6]

C=CC(=O)OCC[N+](C)(C)C
inactive: Potency [1] | outcome [2] | outcome [3] | outcome [5] | outcome [6]

CC1(C)S[C@@H]2[C@H](NC(=O)Cc3ccccc3)C(=O)N2[C@H]1C(=O)O (tested in a mixture with another compound)
inactive: Potency [1] | outcome [2] | outcome [3] | outcome [5] | outcome [6]
